# Screen size: about 16,000 compounds; about 5,100 (32%) were called active. Not shown: some 25% with an inconclusive outcome. The list shows a part of the results. A number with no mark means an inactive call. The call rests on the fitted dose curve; in most records, active means well fitted curve in the direction sought with a large enough effect; inconclusive means small, poorly fitted or top-dose-only effect, or effect the other way; inactive means no such curve, though single readings can be large or run the other way.
# Molecular target: Cytochrome P450 3A4 (Homo sapiens) (UniProt P08684)
# Sequence (P08684 whole entry, looked up): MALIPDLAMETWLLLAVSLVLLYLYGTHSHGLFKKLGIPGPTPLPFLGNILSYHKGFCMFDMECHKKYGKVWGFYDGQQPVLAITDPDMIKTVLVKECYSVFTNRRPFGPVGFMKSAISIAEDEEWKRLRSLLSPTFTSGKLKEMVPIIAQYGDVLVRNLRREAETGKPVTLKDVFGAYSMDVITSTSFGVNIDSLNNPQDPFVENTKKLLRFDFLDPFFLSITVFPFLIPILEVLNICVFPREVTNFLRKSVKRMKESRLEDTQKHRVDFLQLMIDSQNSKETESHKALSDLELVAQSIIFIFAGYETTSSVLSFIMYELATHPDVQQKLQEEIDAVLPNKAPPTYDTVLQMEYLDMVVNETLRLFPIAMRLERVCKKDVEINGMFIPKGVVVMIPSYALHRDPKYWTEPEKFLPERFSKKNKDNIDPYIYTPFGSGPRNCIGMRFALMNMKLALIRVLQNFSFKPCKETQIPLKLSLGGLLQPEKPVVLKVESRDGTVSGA
# Assay: Cytochrome panel assay with activity outcomes
# Settings: recombinant CYP, pro-luciferin dealkylation, luminescence, p450-cyp3a4; series mostly up to 57.1 µM
# On the % scale 0 is the no-effect control and ±100 the full control effect.
Structure (SMILES),AC50,"activity, negative = inhibition"
COC(=O)c1cc(OC)c(OC)cc1NC(=O)CSc1ccc(C)cc1,1.58 µM (active),–
CO/N=C(\C(=O)N[C@@H]1C(=O)N2C(C(=O)O)=C(COC(C)=O)CS[C@@H]12)c1csc(N)n1,inactive,–
COc1cccc(OC)c1OCCCCN1CCCC1,inactive,–
O=C(O)CCC(=O)c1ccc2ccc3cccc4ccc1c2c34,–,-10.9% [at 11.4 µM]
C[C@@H](NCc1cc(Br)cc2[nH]c(=O)c(=O)[nH]c12)P(=O)(O)O,inactive,–
CC(=O)OC[C@@H]1O[C@H](C/C=N\OC[C@@H](O)COCc2ccco2)C=C[C@@H]1OC(C)=O,–,-26.2% [at 11.4 µM]
Nc1nnc(C(c2ccccc2)c2ccccc2)s1,inactive,–
CCc1ccc(C(C(=O)NCc2ccc(OC)cc2)N(CCOC)C(=O)Cc2cccs2)cc1 (stereo unspecified),1 µM (active),–
NC(N)=NN=Cc1c(Cl)cccc1Cl,inactive,–
CN(C)c1ncc2nc(-c3ccc(F)cc3)c(=O)n(C)c2n1,inactive,–
COc1cc(-n2ccnc2SC)c(Cl)cc1Cl,14.1 µM (active),–
C[C@H](CO)NC(=O)[C@H](C)[C@H]1C[C@]1(C)[C@H](NC(=O)OCc1ccccc1)c1ccccc1,3.98 µM (active),–
CC(C)(C)c1nnc(NC(=O)NS(=O)(=O)c2ccccc2)s1,inactive,–
Cc1cc(=O)[nH]c2ccccc12,inactive,–
O=S(=O)(c1ccccc1)N1CCC2(CC1)CN(Cc1nccs1)C2,inactive,–
O=C(NCc1ccco1)c1ccccc1NS(=O)(=O)c1ccc(Br)s1,–,-21% [at 2.29 µM]
CCOC(=O)CN(c1ccccn1)S(=O)(=O)c1ccccc1,inactive,–
C#CCCCO/N=C1/[C@H]2O[C@@H]2[C@@H](O)[C@H]2[C@H]1CCn1c(=O)n(C)c(=O)n12,–,-24.7% [at 11.4 µM]
Cc1noc(C)c1C(=O)N1CCC2(CC1)CN(c1ncccn1)C2,inactive,–
COc1cccc(C2=NOC(C(=O)Nc3cccnc3)C2)c1 (stereo unspecified),12.6 µM (active),–
COc1cccc(N2CCN(C(=O)Nc3ccc4c(c3)NC(=O)CO4)CC2)c1,inactive,–
Cc1[nH]n2c(=O)c3c(nc2c1-c1cccc2ccccc12)CCC3,inactive,–
O=C1C2Sc3[nH]c(=O)sc3C(c3ccccc3)C2C(=O)N1c1ccccc1 (stereo unspecified),7.94 µM (active),–
Cn1c(=O)n(-c2cccc(Cl)c2)c(=O)c2c3c(sc21)COC(C)(C)C3,–,-4.67% [at 2.29 µM]

Structure (SMILES),AC50,"activity, negative = inhibition"
COc1ccccc1CCn1c(=O)c(-c2ccc(Cl)cc2)nc2cncnc21,3.98 µM (active),–
CCN1C(=O)C=CC1=O,inactive,–
CCCCn1cnc2c(c(CC#N)nn2-c2ccccc2)c1=N,–,-13.4% [at 11.4 µM]
COc1ncnc(NS(=O)(=O)c2ccc(N)cc2)c1OC,inactive,–
CCCN(/C=N/c1sc2c(c1C#N)CCCCC2)CCC,7.94 µM (active),–
CCCN(CCC)C(=S)NC(=O)c1ccc(Cl)cc1Cl,14.1 µM (active),–
O=C1CCCC=C1[C@H](O)c1ccc([N+](=O)[O-])cc1,–,-12.2% [at 11.4 µM]
COc1ccc(-n2nc(C(=O)NCC(=O)Nc3ccccn3)c3ccccc3c2=O)cc1,3.55 µM (active),–
CS(=O)(=O)N1CCC[C@@]2(CCN(c3ccccc3)C2)C1,12.6 µM (active),–
COc1cccc(Nc2ncc3ncc(=O)n(CCC#N)c3n2)c1,15.8 µM (active),–
CCN(CC)S(=O)(=O)c1cc(C(=O)OC)ccc1Cl,inactive,–
CC(C)(C)NCC[C@@H](O)c1cc(C(F)(F)F)nc2c(C(F)(F)F)cccc12,–,-13.6% [at 11.4 µM]
CC(C)NC[C@H](O)c1cc(O)cc(O)c1,inactive,–
COCCn1c(=O)cnc2cnc(Nc3cccc(OC)c3)nc21,15.8 µM (active),–
Cn1c(=O)c(-c2cccs2)nc2cncnc21,7.94 µM (active),–
CC(=O)Oc1cc(C(C)C)c(OCCN(C)C)cc1C,inactive,–
Clc1cnccn1,–,1.91% [at 25.6 µM]
O=C1CCCC2=C1C(c1ccc(OS(=O)(=O)c3ccc(Cl)cc3)cc1)C1=C(CCCC1=O)O2,2.24 µM (active),–
CCOC(=O)c1[nH]c2cc3c(cc2c1NC(=O)CN1CCc2ccccc2C1)OCO3,0.708 µM (active),–
COC(=O)C1(C)C=C2C(=C(c3ccccc3)C(=O)C2C)CN1 (stereo unspecified),10 µM (active),–
O=C(CSc1nnc(SCc2cccc3ccccc23)s1)c1ccc2c(c1)OCO2,2.82 µM (active),–
COCCn1c(=O)c(C)nc2cncnc21,12.6 µM (active),–
O=C(O)C[n+]1ccccc1,–,-14.8% [at 11.4 µM]
Cc1cnc(CNc2ncnc3ccc(-c4cccc(C#N)c4)cc23)cn1,3.16 µM (active),–

Structure (SMILES),AC50,"activity, negative = inhibition"
COc1ccc(CNc2ncnc3ccc(-c4cccnc4)cc23)c(OC)c1,1.26 µM (active),–
Cc1nc(SCC(=O)c2ccc(F)cc2)c([N+](=O)[O-])[nH]1,–,5.95% [at 2.29 µM]
CCNC(=S)NNC(=O)c1cc(CC(C)C)nc2ccccc12,–,-3.62% [at 2.29 µM]
CC(=O)c1c(C)[nH]c(C(=O)COc2ccc(C#N)cc2)c1C,3.16 µM (active),–
COc1ccc(NC(=O)N2CC3(CCN(C(=O)c4csnn4)CC3)C2)cc1,inactive,–
Cc1ccc(C(=O)NCCNc2ccc(Cl)cc2[N+](=O)[O-])o1,6.31 µM (active),–
COc1cccc(OC)c1OCCCN1CCOCC1,inactive,–
Cn1c(=O)c(-c2ccc(Cl)cc2)nc2cnc(OCc3ccccc3)nc21,inactive,–
COc1ccc(C(=O)n2c(SC)nc3cc4c(cc32)OCCO4)cc1,–,-12% [at 2.29 µM]
CCSC(=N)N,inactive,–
COc1cc(/C=C2/C(=N)N3C=CSC3=NC2=O)ccc1OCCCOc1ccccc1C,15.8 µM (active),–
C[C@@H](C(=O)Nc1ccc2ccccc2c1)[C@H]1C[C@]1(C)[C@H](NC(=O)c1cnccn1)c1ccccc1,0.631 µM (active),–
O=c1c(CCc2ccccc2)nc2cnc(Oc3cccc(Cl)c3)nc2n1C[C@H]1CCCO1,0.501 µM (active),–
CCOC(=O)N/N=C1/C[C@@H](O)[C@@H](O)[C@@H]2[C@@H]3C(=O)N(c4cccc(Oc5ccccc5)c4)C(=O)[C@H]3CC[C@H]12,–,-29.2% [at 11.4 µM]
Cc1ccccc1NC(=O)CSc1nc(N2CCCCC2)nc(N2CCCCC2)n1,2 µM (active),–
Cc1sc(N/N=C/c2cccnc2)nc1-c1ccccc1,–,20.5% [at 2.29 µM]
O=C(O)c1c[nH]c2cc(OCc3ccccc3)ccc2c1=O,–,-10.2% [at 11.4 µM]
O=C(Oc1ccccc1)N1CCC2(CCCN(c3ccc(-c4ccccc4)cc3)C2)CC1,31.6 µM (active),–
O=c1[nH][nH]c(C(F)(F)F)c1C=Nc1cccc(Cl)c1,inactive,–
Oc1c(CN2CCN(c3ccccc3)CC2)cc(Br)c2cccnc12,–,0.931% [at 11.4 µM]
COc1cccc(-c2nccc(NCc3cccnc3)n2)c1,1.26 µM (active),–
Cc1noc(C)c1-c1nc(NCc2cccs2)c2ccccc2n1,6.31 µM (active),–
CC1CCCC(C)N1CCNC(=O)Cn1nc(-c2ccccc2)ccc1=O (stereo unspecified),inactive,–
N#Cc1cccc(NC(=O)N2CC[C@@]3(CCCN(S(=O)(=O)c4ccccc4)C3)C2)c1,3.16 µM (active),–

Structure (SMILES),AC50,"activity, negative = inhibition"
COc1ccccc1CNC(=O)CCN1C(=O)COc2ccc(C)cc21,11.2 µM (active),–
CCn1cnc2sc(C(=O)N3CCN(c4ccc(OC)cc4)CC3)c(C)c2c1=O,12.6 µM (active),–
NS(=O)(=O)c1ccc(NCc2cnc3ccccc3n2)cc1,–,-7.19% [at 11.4 µM]
CCCNC(=O)c1cc2c(C(F)(F)F)nn(C)c2s1,–,19.2% [at 2.29 µM]
COc1ccc(COC(=O)N/N=C2/C[C@@H](O)[C@@H](O)[C@@H]3[C@@H]4C(=O)N(c5cccc(Oc6ccccc6)c5)C(=O)[C@H]4CC[C@H]23)cc1,3.16 µM (active),–
Cn1c(=O)[nH]c(=O)c2c1nc(CN1CCOCC1)n2CCCO,inactive,–
CNc1nc(-c2ccc(N(C)C)cc2)nc2ccccc12,15.8 µM (active),–
O=c1[nH]c2ccccc2c2ccccc12,inactive,–
Cc1ccc(-n2[nH]c(=O)c3cccnc32)cc1,inactive,–
O=C(Nc1ccc2c(c1)OCCO2)c1cccc2nc3ccccc3nc12,11.2 µM (active),–
CCOC(=O)/C(=C/Nc1ccccc1)[N+](=O)[O-],inactive,–
COc1cccc(NC(=O)CSc2nnc(CN3CCOCC3)n2C)c1,inactive,–
O=C(COC(=O)c1cnccn1)NCc1ccccc1,–,-20.5% [at 11.4 µM]
O=C(CSC1=NCCS1)N1CCN(c2ccc(Cl)cc2)CC1,15.8 µM (active),–
C/C(CCN1CCCCc2nc(C)c(C)cc21)=N\O[C@@H](C)c1cc(-c2c(C)cc(C)cc2C)no1,3.98 µM (active),–
COCC(=O)N1CCC2(CCCN(Cc3ccccc3OC)C2)CC1,inactive,–
Nc1[nH]c(=O)nc2c1ncn2[C@H]1O[C@@H](CO)[C@@H](O)[C@@H]1O,–,-8.49% [at 11.4 µM]
O=C(Nc1cccc(F)c1)N1CC2(CCN(S(=O)(=O)c3ccccc3)CC2)C1,inactive,–
c1ccc2c(c1)nnn2CN1CCOCC1,–,-7.23% [at 11.4 µM]
CCOC(=O)CSCC(NC(=O)OC(C)(C)C)C(=O)OCC (stereo unspecified),inactive,–
CCc1cc2c(nc1CC)CCN(CC/C(C)=N/O[C@@H](C)c1cc(-c3c(C)cc(C)cc3C)no1)C2,3.98 µM (active),–
Cc1noc(C)c1-c1ccc2ncnc(NCc3cccnc3)c2c1,2.51 µM (active),–
COc1cccc2c1OC1(C)CC2/C(=C(\C)O)C(=O)N1 (stereo unspecified),inactive,–
Cc1noc(C)c1COc1cccc(C(=O)OCC(=O)N2CC(=O)Nc3ccccc32)c1,4.47 µM (active),–
